PubChem BioAssay
Calls of active or inactive are those of the source.

What was measured:
[1] = binders of probe aFSTL3 on microarray, primary screen, stem cell growth factor project, biochemical, small-molecule microarray, fluorescence 635/667 (AID 1064); conditions: higher = more signal;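 further: measures binding of the biotinylated anti-FSTL3 antibody to printed compounds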
[2] = binders from COS7 lysate, DM2A8 probe, primary screen, torsin A project, cell lysate, small-molecule microarray, fluorescence 635/667 (AID 1065); conditions: higher = more signal, COS7 lysate expressing mutant human TOR1A
[3] = binders of probe aFGF2 on microarray, primary screen, stem cell growth factor project, biochemical, small-molecule microarray, fluorescence 635/667 (AID 1067); conditions: higher = more signal;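 further: measures binding of biotinylated aFGF2 protein to printed compounds on slides; z-score merges feature fluorescence and signal-to-noise across triplicate slides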
[4] = binders of probe aFGF10 on microarray, primary screen, stem cell growth factor project, biochemical, small-molecule microarray, fluorescence 635/667 (AID 1071); conditions: higher = more signal;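 further: score merges 667 nm spot intensity and signal to noise from triplicate slides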
[5] = molecular target: Neurogenic locus notch homolog protein 2 (Homo sapiens) (UniProt Q04721); experiment: Notch2 binders on small-molecule microarrays, primary screen, biochemical, small-molecule microarray, 635 nm fluorescence, stem cell growth factors (AID 1073); conditions: Notch2 binding, higher = more signal
Chain of Neurogenic locus notch homolog protein 2 (Homo sapiens) (Q04721 whole entry, looked up, canonical isoform): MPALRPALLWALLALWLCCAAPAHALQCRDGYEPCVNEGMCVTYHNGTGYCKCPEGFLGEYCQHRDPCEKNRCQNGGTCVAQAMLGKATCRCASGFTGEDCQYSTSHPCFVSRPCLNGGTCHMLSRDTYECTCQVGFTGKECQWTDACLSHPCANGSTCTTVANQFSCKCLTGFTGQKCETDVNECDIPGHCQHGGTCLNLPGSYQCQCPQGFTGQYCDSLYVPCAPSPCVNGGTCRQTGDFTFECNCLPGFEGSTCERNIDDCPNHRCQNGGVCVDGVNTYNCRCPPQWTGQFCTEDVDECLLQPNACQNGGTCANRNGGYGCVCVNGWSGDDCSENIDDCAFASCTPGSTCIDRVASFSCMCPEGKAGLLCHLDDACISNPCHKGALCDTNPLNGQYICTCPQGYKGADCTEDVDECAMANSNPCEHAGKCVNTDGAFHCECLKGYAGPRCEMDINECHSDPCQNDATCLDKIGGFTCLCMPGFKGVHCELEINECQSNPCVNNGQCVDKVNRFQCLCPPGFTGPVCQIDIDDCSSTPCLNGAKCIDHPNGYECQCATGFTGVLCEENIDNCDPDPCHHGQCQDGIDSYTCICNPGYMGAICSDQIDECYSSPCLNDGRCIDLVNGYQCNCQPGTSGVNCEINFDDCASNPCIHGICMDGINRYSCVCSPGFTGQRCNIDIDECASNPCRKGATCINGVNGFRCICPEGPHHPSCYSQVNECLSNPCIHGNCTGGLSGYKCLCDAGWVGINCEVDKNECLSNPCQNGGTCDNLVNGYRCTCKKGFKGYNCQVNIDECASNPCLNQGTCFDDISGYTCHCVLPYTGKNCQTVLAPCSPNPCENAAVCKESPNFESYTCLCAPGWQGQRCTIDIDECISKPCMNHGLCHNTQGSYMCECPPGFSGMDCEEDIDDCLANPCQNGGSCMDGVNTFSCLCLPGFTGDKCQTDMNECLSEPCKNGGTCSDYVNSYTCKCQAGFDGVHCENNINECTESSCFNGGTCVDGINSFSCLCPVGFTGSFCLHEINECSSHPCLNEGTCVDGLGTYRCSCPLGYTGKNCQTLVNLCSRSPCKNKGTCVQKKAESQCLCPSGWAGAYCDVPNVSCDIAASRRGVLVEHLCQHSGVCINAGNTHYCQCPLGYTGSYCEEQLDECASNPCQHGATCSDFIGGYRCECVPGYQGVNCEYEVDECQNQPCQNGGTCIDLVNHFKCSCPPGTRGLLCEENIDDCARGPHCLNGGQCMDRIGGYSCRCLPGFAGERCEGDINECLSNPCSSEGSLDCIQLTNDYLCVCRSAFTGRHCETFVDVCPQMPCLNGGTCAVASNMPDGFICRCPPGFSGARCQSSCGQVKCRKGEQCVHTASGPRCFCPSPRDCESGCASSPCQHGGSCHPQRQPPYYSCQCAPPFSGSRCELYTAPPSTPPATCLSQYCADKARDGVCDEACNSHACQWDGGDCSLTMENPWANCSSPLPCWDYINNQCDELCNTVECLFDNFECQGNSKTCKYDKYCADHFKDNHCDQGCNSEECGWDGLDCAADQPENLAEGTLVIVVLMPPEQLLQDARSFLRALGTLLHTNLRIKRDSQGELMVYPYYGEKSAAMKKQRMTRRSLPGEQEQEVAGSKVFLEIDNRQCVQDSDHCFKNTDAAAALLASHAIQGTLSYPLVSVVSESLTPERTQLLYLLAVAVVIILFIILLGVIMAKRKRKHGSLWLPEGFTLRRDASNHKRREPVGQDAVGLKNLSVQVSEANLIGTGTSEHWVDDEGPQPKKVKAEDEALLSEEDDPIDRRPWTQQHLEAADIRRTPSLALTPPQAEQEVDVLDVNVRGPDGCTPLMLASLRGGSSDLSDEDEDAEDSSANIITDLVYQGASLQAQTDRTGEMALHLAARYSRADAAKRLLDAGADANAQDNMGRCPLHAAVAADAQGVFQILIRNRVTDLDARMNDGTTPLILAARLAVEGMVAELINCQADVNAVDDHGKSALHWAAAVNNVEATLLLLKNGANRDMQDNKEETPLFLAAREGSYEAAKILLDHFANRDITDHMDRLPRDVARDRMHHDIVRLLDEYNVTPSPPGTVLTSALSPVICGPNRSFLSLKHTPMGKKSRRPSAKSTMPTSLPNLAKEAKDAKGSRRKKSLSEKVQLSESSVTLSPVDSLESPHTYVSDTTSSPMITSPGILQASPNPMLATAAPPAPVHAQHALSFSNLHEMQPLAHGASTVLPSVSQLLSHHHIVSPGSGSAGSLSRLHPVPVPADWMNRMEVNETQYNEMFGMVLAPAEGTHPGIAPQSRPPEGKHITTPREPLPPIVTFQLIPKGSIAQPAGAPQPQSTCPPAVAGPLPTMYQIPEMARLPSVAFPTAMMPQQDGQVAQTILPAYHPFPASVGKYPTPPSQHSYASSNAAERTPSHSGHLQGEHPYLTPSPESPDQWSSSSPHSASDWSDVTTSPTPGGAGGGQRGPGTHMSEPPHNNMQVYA

[6] = molecular target: Pro-neuregulin-1, membrane-bound isoform (Homo sapiens) (UniProt Q02297); experiment: NRG1 binders on small-molecule microarrays, primary screen, psychiatric disease protein project, biochemical, small-molecule microarray, fluorescence 635/667 (AID 1075); conditions: NRG1 binding, 635 nm fluorescence, higher = more signal;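 further: score combines 667 nm spot fluorescence with signal to noise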
Chain of Pro-neuregulin-1, membrane-bound isoform (Homo sapiens) (Q02297 whole entry, looked up, the tested form may be a part, canonical isoform): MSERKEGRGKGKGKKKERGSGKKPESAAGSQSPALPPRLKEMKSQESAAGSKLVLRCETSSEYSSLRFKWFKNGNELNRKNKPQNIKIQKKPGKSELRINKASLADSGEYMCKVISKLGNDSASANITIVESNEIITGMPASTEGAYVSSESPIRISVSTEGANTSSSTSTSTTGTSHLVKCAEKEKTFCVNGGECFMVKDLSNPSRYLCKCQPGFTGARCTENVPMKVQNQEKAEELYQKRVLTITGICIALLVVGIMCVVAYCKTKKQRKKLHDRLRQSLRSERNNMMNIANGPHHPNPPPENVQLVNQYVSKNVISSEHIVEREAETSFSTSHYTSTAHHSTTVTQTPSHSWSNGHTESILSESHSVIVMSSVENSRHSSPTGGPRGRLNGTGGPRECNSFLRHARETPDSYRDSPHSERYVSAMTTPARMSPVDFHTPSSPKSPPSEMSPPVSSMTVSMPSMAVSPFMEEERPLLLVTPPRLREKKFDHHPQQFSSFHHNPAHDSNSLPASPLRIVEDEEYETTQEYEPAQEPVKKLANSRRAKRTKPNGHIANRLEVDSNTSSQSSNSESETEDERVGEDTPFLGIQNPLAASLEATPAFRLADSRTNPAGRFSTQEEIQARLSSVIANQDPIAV

[7] = system: Neuregulin-1 EGF-like domain; experiment: binders of neuregulin-1 EGF-like domain, primary screen, biochemical, small-molecule microarray, 635 nm fluorescence (AID 1081); conditions: small-molecule microarray binding, higher = more signal;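 further: binding of the protein to compounds printed on small-molecule microarray slides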
[8] = FRG1 promoter luciferase signal modulators, primary screen, FRG1 inhibition for FSHD, cell-based, C2C12 myotubes, firefly/Renilla luciferase, luminescence (AID 1084); conditions: higher = more signal, called active from +8 up or from −8 down
[9] = binders of probe aFST on microarray, primary screen, stem cell growth factor project, biochemical, small-molecule microarray, fluorescence 635/667 (AID 1086); conditions: higher = more signal;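 further: score merges 667 nm fluorescence with signal-to-noise of each printed compound spot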
[10] = binders of probe aHhip on microarray, primary screen, stem cell growth factor project, biochemical, small-molecule microarray, fluorescence 635/667 (AID 1087); conditions: higher = more signal;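 further: score merges spot fluorescence at 667nm with spot signal to noise ratio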

| SMILES | composite z-score [1] | composite z-score [2] | composite z-score [3] | composite z-score [4] | composite z-score [5] | composite z-score [6] | composite z-score [7] | z-score [8] | composite z-score [9] | composite z-score [10] |
| --- | --- | --- | --- | --- | --- | --- | --- | --- | --- | --- |
| O=C1O[C@@H](c2ccccc2)[C@@H](c2ccccc2)N2[C@@H](c3ccccc3OCCO)[C@]3(C(=O)Nc4ccc(C#CCCO)cc43)[C@@H](C(=O)O)[C@H]12 | -1.32 | 0.638 | -0.189 | 0.798 | 0.438 | 1.84 | 1.36 | -1.28 (inactive) | -0.423 | -0.945 |
| COCCOC(=O)N1C(=O)[C@@]2(c3cc(C#CC4(O)CCCCCC4)ccc31)[C@H](C(=O)N1CCN(c3ncccn3)CC1)[C@H]1C(=O)O[C@H](c3ccccc3)[C@H](c3ccccc3)N1[C@@H]2c1ccc(OCCO)cc1 | -0.266 | 0.318 | 0.192 | 0.727 | 1.24 | 0.939 | 1.33 | 0.401 (inactive) | 0.517 | 0.107 |
| COCCOC(=O)N1C(=O)[C@@]2(c3cc(C#CCNC(N)=O)ccc31)[C@H](c1ccc(O)cc1)N1[C@H](c3ccccc3)[C@H](c3ccccc3)OC(=O)[C@H]1[C@@H]2C(=O)N1CCCCCCC1 | 0.282 | 0.384 | -0.0022 | 0.646 | 1.1 | 0.523 | 1.07 | -0.199 (inactive) | 1.2 | -0.0491 |
| O=C1[C@H]2[C@H]3[C@H](O)[C@H](O)CC(=NOC[C@@H](O)COCc4ccco4)[C@H]3CC[C@H]2C(=O)N1C1CCCCC1 | -0.749 | 2.19 | -0.254 | -0.39 | -0.24 | -0.394 | 0.403 | -0.784 (inactive) | 0.101 | -0.156 |
| CC(CCN1CCc2nc(-c3ccccc3)c(-c3ccccc3)cc2C1)=NO[C@@H](C)c1cn([C@H](CO)Cc2ccccc2)nn1 | -0.261 | 0.608 | -0.143 | -0.0983 | -0.674 | 0.424 | 0.124 | -0.54 (inactive) | 0.0854 | -0.189 |
| O=C(CS)NCCCCCNC(=O)[C@H]1C[C@H]2C(=O)N3CCC[C@H]3C(=O)N2[C@H]1c1cccc(OCCO)c1 | 0.32 | 1.52 | -0.0718 | 0.564 | -0.0686 | 0.665 | 1.35 | 0.556 (inactive) | 0.442 | 0.0274 |
| COC(=O)[C@@]1(Cc2ccccc2)[C@H]2c3cc(C(=O)N4CCCC4)n(Cc4ccccn4)c3C[C@H]2CN1C(=O)c1ccccc1 | 0.731 | 0.415 | 0.589 | 1.14 | 1.52 | 2.18 | 1.35 | 2.5 (inactive) | 1.65 | 0.257 |
| C=COC[C@H]1CN2[C@@H](CC[C@@H](C)[C@@H]2c2ccc(Br)cc2)C(=O)O1 | -0.6 | 0.268 | -0.151 | 0.581 | 0.793 | 0.0578 | 1.12 | -0.688 (inactive) | 0.355 | 0.0373 |
| COC(=O)[C@H](C)NC(=O)CCC1CC(OC(=O)NCc2cccc3ccccc23)CC2(CCCC(COC(=O)NCC3CCCCC3)O2)O1 (stereo not given in full) | -0.641 | 0.585 | -0.0775 | 0.406 | 1.34 | 1.06 | 1.16 | 0.619 (inactive) | 0.715 | 0.21 |
| C=C(CCCC)C(=O)CC[C@@H](OC(C)=O)c1cccc(OCCO)c1 | -0.168 | -0.371 | -0.152 | -0.565 | -0.46 | 0.25 | 1.36 | -3.56 (inactive) | -0.507 | -0.0994 |
| COc1ccc([Si](C)(C)[C@H]2[C@H](CCO)O[C@@]3(C(=O)N(Cc4cccc(NC(=O)[C@H](C)O)c4)c4ccccc43)[C@@H]2C)cc1 | -0.456 | 0.634 | -0.101 | 0.136 | 0.612 | 0.84 | 1.22 | -2.68 (inactive) | -0.0054 | 0.212 |
| C[C@H](c1ccccc1)N1C(=O)[C@H]2[C@@H]3C(=CC[C@H]2C1=O)C(=O)[C@H]1O[C@H]1[C@H]3O | -0.518 | 0.34 | -0.135 | 0.134 | 0.582 | -0.198 | -0.133 | 14.4 (active) | 0.128 | -0.289 |
| C#CCCCON=C1C[C@@H](O)[C@@H](O)[C@@H]2[C@@H]3C(=O)N([C@@H](C)c4ccccc4)C(=O)[C@@H]3CC[C@H]12 | -0.196 | -0.0639 | -0.127 | 0.342 | 0.76 | 0.233 | 0.755 | 0.548 (inactive) | 0.342 | -0.0994 |
| C=CC[C@@H]1C=C[C@H](ON=C2c3cc(OC)ccc3O[C@H](c3cccc(OC)c3)[C@H]2O)[C@@H](CO)O1 | -0.342 | 0.0359 | -0.1 | 0.415 | 0.144 | 0.0499 | -0.199 | -0.577 (inactive) | 0.127 | -0.0994 |
| C[C@@H]1CCC2C(=O)N(Cc3ccccc3)C[C@@H](O)CN2[C@H]1c1ccc(Br)cc1 (stereo not given in full) | -0.364 | 0.381 | -0.145 | 0.84 | -0.05 | 0.0596 | 0.963 | -0.765 (inactive) | -0.0584 | -0.0618 |
| CC(CCC(=O)OC[C@H]1O[C@H](C#Cc2ccccc2)C=C[C@@H]1Oc1ccc(C)cc1)=NO[C@@H](C)c1cn([C@H](CO)Cc2ccccc2)nn1 | -0.583 | 0.0364 | 0.0092 | 0.63 | 0.161 | 0.122 | 0.0865 | 1.02 (inactive) | 0.263 | -0.327 |
| CCOC(=O)CCN1C(=O)[C@H]2[C@H]3[C@H](O)[C@H](O)CC(=NOC[C@@H](O)COCc4ccco4)[C@@H]3CC[C@H]2C1=O | 0.545 | 0.457 | 0.0166 | 0.484 | -0.328 | -0.21 | 0.486 | -0.124 (inactive) | 0.356 | -0.134 |
